# Results: PubChem BioAssay (NCI)
# The panel holds about 83,000 compounds, 20% with a hit somewhere; the sample as a whole holds those more often.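 Compound tested at a single concentration for 48 hours in 96-well plates; a percent growth value below 10 was scored as active.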 The source made the active and inactive calls.
# System: HL-60(TB) leukemia
# Experiment: NCI-60 one-dose screen, 48 h (100 = growth as untreated, 0 = no growth, -100 = all killed)
# Conditions: 10 µM unless noted
row,SMILES,growth
1,O=C1C2=C(C(=O)c3c(O)cccc31)C(c1ccco1)c1sc(=O)[nH]c1S2 (centres undefined),-17.6% (active)
2,Oc1ccc(CSc2nnc(-c3ccc(Br)cc3)o2)c2cccnc12,23% (inactive)
3,CCOC(=O)c1sc(N)c(C(=O)OCC)c1C,38.5% (inactive)
4,COc1ccc(-c2ccnc3c(C#N)c(Nc4ccccc4)nn23)cc1OC,71.1% (inactive)
5,CC1=NC2=NC(=O)/C(=C3/N=C(C)C=C(c4ccccc4)N3N)NN2C(c2ccccc2)=C1,113% (inactive)
6,C#C[C@]1(O)CC[C@H]2[C@@H]3CC=C4c5sc(Nc6ccncc6)nc5CC[C@]4(C)[C@H]3CC[C@@]21C,-24% (active)
7,COc1ccc(C(=O)/C=C/c2ccc(Oc3nc(NCCO)nc(N4CCOCC4)n3)c(OC)c2)cc1,15.5% (inactive)
8,CCCCc1nc(/C=N/Nc2nc(Nc3ccccc3)nc(Nc3ccc(S(N)(=O)=O)cc3)n2)c(Cl)[nH]1,118% (inactive)
9,Cc1[nH]c(C(=O)Nc2ccc(C(=O)NCC3CCNCC3)cc2OC(C)C)c(Cl)c1Cl,73.1% (inactive)
10,CS(=O)(=O)c1ccc(/C(=N/N=C(N)N)c2ccc(F)cc2)cc1,97.8% (inactive)
11,CCC1=Cc2c(OC)cccc2OC12C=Cc1c(OC)cccc1O2 (centres undefined),-6.34% (active)
12,COc1ccc(-c2nc3ccc(-c4nnc(SCC(=O)Nc5ccc(C(=O)/C=C/c6ccccc6)cc5)o4)cc3[nH]2)cc1OC,100% (inactive)
13,Cc1ccc(-c2csc(N/N=C/c3nc4ccccc4n3C3CC3)n2)cc1,7.25% (active)
14,CN(C)c1ccc(/C=c2\sc3nc4ccccc4n3c2=O)cc1,94.7% (inactive)
